The text below walks through data of PubChem BioAssay AID1851 (National Center for Advancing Translational Sciences (NCATS), 2009).

What is called AC50 is the midpoint of the concentration-response curve, whichever way the signal moves.

The whole screen tested about 16,000 compounds, of which about 5,100 (32%) were called active. Not shown: some 25% with an inconclusive outcome. Some of the results follow. Unmarked numbers belong to inactive results. Calls follow the shape of the dose curve; as a rule, active = well fitted curve in the direction sought with a large enough effect; inconclusive = small, poorly fitted or top-dose-only effect, or effect the other way; inactive = no such curve, though single readings can be large or run the other way.
% is scaled to controls: 0 for no effect and ±100 for the full control effect.

The target of this experiment is Cytochrome P450 3A4 (Homo sapiens) (UniProt P08684). Kind of experiment: Cytochrome panel assay with activity outcomes. The note with it: recombinant CYP, pro-luciferin dealkylation, luminescence, p450-cyp3a4; series mostly up to 57.1 µM.
Cytochrome P450 3A4 (Homo sapiens), sequence (P08684 whole entry, looked up): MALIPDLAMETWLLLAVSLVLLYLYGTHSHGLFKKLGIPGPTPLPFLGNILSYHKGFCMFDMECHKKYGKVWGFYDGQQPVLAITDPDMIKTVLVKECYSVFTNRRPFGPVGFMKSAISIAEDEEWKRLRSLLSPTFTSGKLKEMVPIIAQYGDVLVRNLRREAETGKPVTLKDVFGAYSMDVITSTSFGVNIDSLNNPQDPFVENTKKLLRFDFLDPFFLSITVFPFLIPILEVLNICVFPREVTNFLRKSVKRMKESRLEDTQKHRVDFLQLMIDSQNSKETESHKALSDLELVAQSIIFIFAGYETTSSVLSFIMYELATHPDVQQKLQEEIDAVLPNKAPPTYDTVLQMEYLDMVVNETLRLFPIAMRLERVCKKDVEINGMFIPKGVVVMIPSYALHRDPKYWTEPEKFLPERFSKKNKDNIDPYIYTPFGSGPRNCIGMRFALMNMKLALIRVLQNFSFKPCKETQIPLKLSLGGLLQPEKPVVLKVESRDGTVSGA
In the case of `CC(C)CCNC(=O)C12CN(Cc3ccccc3)CC1C(c1cccc([N+](=O)[O-])c1)=NO2` (stereo not drawn), the AC50 was 12.6 µM (active).
With `O=C(O)C1CC2(C1)CC(C(=O)O)C2` (stereo not drawn), the activity, negative = inhibition was 5.16% [at 11.4 µM].
For `COc1ccc(Br)cc1C(=O)Nc1ccc(Cc2ccncc2)cc1`, the AC50 was 0.708 µM (active).
Same read-out and setting: the value for `Cn1cc(-c2nc3cncnc3n(CCN)c2=O)c2ccccc21` was 12.6 µM (active).
Consider `COCCn1c(=O)c(-c2cccs2)nc2cncnc21`, for which the AC50 was 15.8 µM (active).
Still for that read-out and setting: the value for `Cc1cc(NS(=O)(=O)c2ccc(NC(=O)CN3C(=O)c4ccccc4C3=O)cc2)nc(C)n1` was “inactive”; that for `COc1cccc(-c2nccc(-n3ccnc3)n2)c1` was 1 µM (active).
Still for that read-out and setting: the value for `CC[N+](CC)(CC)CC` was “inactive”; that for `COC(=O)c1[nH]c(C)c(/C(O)=C2\C(=O)C(=O)N(CCN(C)C)C2c2cccs2)c1C` (stereo not drawn) was “inactive”.
Still for that read-out and setting: the value for `O=C(c1cc(C(F)(F)F)cc(C(F)(F)F)c1)N1CCC[C@@]2(CCN(Cc3nccs3)C2)C1` was 3.16 µM (active); that for `CCCn1c(N)c(C(=O)CSc2nc(C)cs2)c(=O)n(C)c1=O` was 6.31 µM (active); that for `O=C(NC1CCCCC1)C(c1cccs1)N(Cc1cccs1)C(=O)c1ccco1` (stereo not drawn) was 3.16 µM (active).
`CC(=O)Nc1c(C)nn(-c2ccc(C)c(C)c2)c1C`: the activity, negative = inhibition was -3.89% [at 11.4 µM].
For `Cc1ccccc1-c1cncnc1NCc1cccs1`, the AC50 was 0.501 µM (active).
Same read-out and setting: the value for `NC(=O)c1ccccc1-c1nc(-n2ccnc2)c2ccccc2n1` was 3.98 µM (active); that for `CCOC(=O)/C(C(N)=NCCCO)=C(/O)c1ccccc1` was “inactive”.
The same measure, in the same setting: the value for `COC(=O)c1ccc(NC(C)=O)o1` was “inactive”; that for `O=C(CCn1nc(-c2ccc(Cl)cc2)c2ccccc2c1=O)NCCN1CCOCC1` was 7.08 µM (active).
On the same count and under the same terms, the value for `Cn1c2c(c(=O)n(C)c1=O)CN(CCN1CCNCC1)CN2` was “inactive”; that for `CCC/C=C(\CCC)C(NS(=O)(=O)c1ccccc1)c1ccc(C(F)(F)F)cc1` (stereo not drawn) was 6.31 µM (active).
Turning to `CC(C)CO/N=C1/C[C@@H](O)[C@@H](O)[C@@H]2[C@H]3C(=O)N(c4ccc(F)cc4F)C(=O)[C@@H]3CC[C@H]12`, the activity, negative = inhibition was -8.15% [at 11.4 µM].
The same measure, in the same setting: the value for `CCOC(=O)N/N=C1/C[C@@H](O)[C@@H](O)[C@@H]2[C@@H]3C(=O)N(c4cccc(Oc5ccccc5)c4)C(=O)[C@H]3CC[C@H]12` was -29.2% [at 11.4 µM].
As for `C[N@+]1(CCC(=O)c2ccccc2)CC[C@H]2CC[C@H](C2)C1`, the activity, negative = inhibition is -5.07% [at 11.4 µM].
Still for that read-out and setting: the value for `Cc1cc2ccccc2c[n+]1CC(O)C[n+]1cc2ccccc2cc1C` was -6.74% [at 11.4 µM]; that for `O=C(O)C[C@@H](C(=O)O)c1ccccc1[N+](=O)[O-]` was 0.874% [at 11.4 µM].
The same measure, in the same setting: the value for `CC(=O)OC[C@@H]1O[C@@H](O/N=C2/C[C@@H](O)[C@@H](O)[C@@H]3[C@@H]4C(=O)N(C(C)(C)C)C(=O)[C@H]4CC[C@H]23)[C@H](OC(C)=O)[C@H](OC(C)=O)[C@@H]1OC(C)=O` was -17.4% [at 11.4 µM].
For `Cc1cccc(CNc2nc(-c3ccoc3)nc3ccccc23)c1`, the AC50 is 6.31 µM (active).
The same measure, in the same setting: the value for `O=C1NCCN1Cc1ccccc1F` was 15.8 µM (active); that for `Cc1ccccc1-c1nc(NC2CCNCC2)c2ccccc2n1` was “inactive”; that for `Cc1ccccc1NC(=O)c1cnc(Nc2nc3ccccc3s2)nc1C` was “inactive”.
Same read-out and setting: the value for `CCCCCCN(CCCCCC)C(=O)Cc1c(-c2ccc(F)cc2)[nH]c2ccccc12` was 2.51 µM (active); that for `C[N+](C)(CCCOc1ccccc1)c1ccccc1` was “inactive”.
Take `C=C(C)CN(CC#N)CC(=C)C`: the activity, negative = inhibition is -17.3% [at 11.4 µM].
Turning to `COCc1nnc(NC(=O)CSc2ccc(C)cc2)s1`, the activity, negative = inhibition is -22.6% [at 11.4 µM].
With `CN(C)c1ncc2nc(-c3cccs3)c(=O)n(C[C@H]3CCCO3)c2n1`, the AC50 is 25.1 µM (active).
The same measure, in the same setting: the value for `O=C(O)C1C2C=CC(C2)C1C(=O)N1CCN(C/C=C/c2ccccc2)CC1` (stereo not drawn) was “inactive”.
Consider `CCCCSC(=S)N(C)C1CCS(=O)(=O)C1` (stereo not drawn), for which the AC50 entry was “inactive”.
Still for that read-out and setting: the value for `Cc1nc(SCC(=O)c2cc3ccccc3oc2=O)c(C#N)c(C)c1C(=O)Nc1ccccc1` was “inactive”.
Still for that read-out and setting: the value for `COCCCNC(=O)CN(c1ccc(OC)cc1)S(=O)(=O)c1ccc(NC(C)=O)cc1` was 12.6 µM (active); that for `COc1ccc(-c2nc3cnc(OC)nc3n(C)c2=O)cc1` was 25.1 µM (active).
On the same count and under the same terms, the value for `O=C(CCC(=O)OCc1ccc(C(=O)Oc2ccccc2)cc1)Nc1cccc2ccccc12` was “inactive”.
In the case of `CO[C@H]1COC(=O)C/C=C\[C@@H](C)COC(=O)[C@@H](C)NC(=O)C/C=C\[C@@H]1C`, the activity, negative = inhibition was 14.4% [at 11.4 µM].
With `Cc1noc(C)c1-c1ccc2ncnc(NCc3cccs3)c2c1`, the half-maximal activity concentration (AC50) was 10 µM (active).
Still for that read-out and setting: the value for `CC(C)CC(=O)Nc1ccc2c(c1)oc1ccccc12` was “inactive”; that for `COc1cc2c(cc1NC(=O)c1cc(-c3cccnc3)nc3ccc(C)cc13)oc1ccccc12` was 3.98 µM (active).
Still for that read-out and setting: the value for `O=C(CSc1nc2ccccc2[nH]1)Nc1c(F)cccc1F` was 14.1 µM (active).
Still for that read-out and setting: the value for `Cc1cccc(CNc2ccnc(-c3cccnc3)n2)c1` was 0.501 µM (active); that for `CS(=O)(=O)c1nc2ccccc2n1Cc1ccccc1` was “inactive”.
With `CCNC(=S)NNC(=O)c1cc(CC(C)C)nc2ccccc12`, the activity, negative = inhibition is -3.62% [at 2.29 µM].
Turning to `CC(C)CC1CC(=O)OC1(C)C(=O)CSc1nc2ccccc2s1` (stereo not drawn), the AC50 was 15.8 µM (active).
Regarding `N[C@@H](C(=O)O)c1cc(O)ccc1Cl`, the AC50 is 15.8 µM (active).
Regarding `COc1ccc(-n2c(=O)cnc3cnc(N4CCNCC4)nc32)cc1`, the AC50 entry is “inactive”.
Same read-out and setting: the value for `CCOC(=O)c1cnc2c(cnn2C)c1NCCCN(C)C` was “inactive”.
